Out of some 340,000 compounds screened, about 2,300 (0.68%) were called active. Cut-off read from the data, not from the text of the source: active = growth rescue above about 28% (passing the limit was not always enough); inconclusive = no clear call, values can overlap the other calls. The list comes from a sample in which actives are over-represented; it also holds similar structures and randomly drawn compounds.
Assay: rescue of yeast from PfHsp40 toxicity, primary screen, S. cerevisiae, ATP luminescence (AID 504582);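 note: yeast W303a lacking pdr1 and pdr3 grown in galactose medium; growth measured after three days at 30 °C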
Details: S. cerevisiae expressing PfHsp40, growth rescue, at 12.5 µM, hits give high values

Row | SMILES | growth rescue
1 | COc1ccc(-c2cc(C(=O)NCCCN3CCOCC3)no2)cc1 | 0.263% (inactive)
2 | Cc1cc(C)cc(OCC(=O)NNC(=O)c2cc3ccccc3oc2=O)c1 | -1.97% (inactive)
3 | COc1ccccc1CNC(=O)C1CCN(C(=O)[C@@H]2Cc3ccccc3CN2)CC1 | -0.254% (inactive)
4 | COc1ccc2c(c1)c1ncn(Cc3ccccn3)c(=O)c1n2C | -0.652% (inactive)
5 | COC(=O)c1nc(NC(=O)c2ccc(C(C)(C)C)cc2)n[nH]1 | 0.045% (inactive)
6 | COc1ccc(CNC(=O)COC(=O)c2sccc2C)cc1OC | -0.071% (inactive)
7 | COc1ccc(NS(=O)(=O)c2cc(NC(=O)c3ccc(S(=O)(=O)N(C)C)cc3)ccc2N2CCOCC2)cc1 | 0.23% (inactive)
8 | Cc1cc(Cl)nc(NC(=O)Nc2cccc(Cl)c2)n1 | -0.042% (inactive)
9 | O=S(=O)(NC1CC1)c1ccc(Cl)cc1 | -0.92% (inactive)
10 | CSCCC(NC(=O)c1ccccc1)C(=O)N1CCN(Cc2ccc(Cl)cc2)CC1 (configuration not stated) | 0.474% (inactive)
11 | CCN(CC)CCCNC(=O)CCn1nc(-c2ccc(Cl)cc2)ccc1=O | -0.666% (inactive)
12 | COc1cc(NC(=O)CSc2ccc(-c3cccnc3)nn2)cc(OC)c1 | -0.74% (inactive)
13 | CCc1cc(C(N)=O)c(NC(=O)c2ccc(OC)cc2)s1 | 648% (active)
14 | CCc1ccc(NC(=O)c2ccc(Cn3cc([N+](=O)[O-])cn3)cc2)cc1 | -0.255% (inactive)
15 | O=C(O)C1=C[C@H](c2cccs2)C[C@H](OCCCCO)O1 | -1.21% (inactive)
16 | O=C(COC(=O)CCOc1ccccc1)Nc1cc(S(=O)(=O)N2CCCCC2)ccc1Cl | 1.68% (inactive)
17 | CCOC(=O)c1sc(NC(=O)c2sc(C)nc2C)nc1C | -1.17% (inactive)
18 | COc1cc(C=NNC(=O)c2cccnc2)ccc1OC(=O)c1ccccc1F | 1.77% (inactive)
19 | C=CCNc1nc(Nc2ccc(Cl)cc2)nc(OC)n1 | 0.232% (inactive)
20 | CCOC(=O)C(C)Oc1cccc2c(=O)n(CC(=O)NCCc3ccc(OC)c(OC)c3)ccc12 (configuration not stated) | 0.594% (inactive)
21 | CC/C(=C\c1ccc(Cl)cc1)c1ccncc1 | 0.0255% (inactive)
22 | COc1ccc(NC(=O)COC(=O)c2ccncc2)c(OC)c1 | -0.471% (inactive)
23 | CCN(C(=O)CSc1nnnn1-c1ccc(OC)cc1)C1CCS(=O)(=O)C1 (configuration not stated) | -0.617% (inactive)
24 | CC(=O)c1cccc(-c2ccc(CN3C(CC(C)C)C(=O)N(Cc4cn(CC5CCCCC5)nn4)CCS3(=O)=O)cc2)c1 (configuration not stated) | 0.3% (inactive)
25 | CCOc1cc(/C=C(/C#N)c2ccc(Cl)cc2)cc(Cl)c1OCC(=O)O | -0.745% (inactive)

Row | SMILES | growth rescue
26 | O=C(NNC(=O)c1ccccc1O)c1ccccc1O | 68% (active)
27 | COc1ccc(C2OC(=O)CC2C(=O)NC(C)C)cc1 (configuration not stated) | -0.42% (inactive)
28 | CC1(C(=O)O)CCC(C(=O)Nc2ccc(Cl)c(Cl)c2)C1(C)C (configuration not stated) | -0.486% (inactive)
29 | CCC1CCCCN1C(=O)CSc1nc2c(c(=O)n(C)c(=O)n2C)n1C (configuration not stated) | 17.3% (inactive)
30 | N#Cc1c(C(F)(F)F)cc(-c2cccs2)nc1N1CCCCC1 | -0.0675% (inactive)
31 | CCCc1nnc(NC(=O)CCC(=O)NC2CC2)s1 | 0.339% (inactive)
32 | O=C(NCc1ccco1)C1CCCN(S(=O)(=O)c2cnc[nH]2)C1 (configuration not stated) | 0.411% (inactive)
33 | CCCC(C)C(=O)OCC(=O)Nc1c(Br)cc(C)cc1Br (configuration not stated) | 1.14% (inactive)
34 | Cc1ccsc1-c1nc(CSCC(=O)NCCN2CCCC2)c(C)o1 | 35.6% (active)
35 | CCCNC(=O)CSc1nc(Cc2ccccc2)nc2ccccc12 | 1.34% (inactive)
36 | COC(=O)c1cc2occc2n1Cc1nc(-c2ccccc2C)oc1C | 1.43% (inactive)
37 | Cn1cncc1C#Cc1c(-c2ccsc2)sc2ccccc12 | 311% (active)
38 | CN1c2ccc([N+](=O)[O-])cc2C(C)(C)C12C=Cc1cc(C(=O)O)ccc1O2 (configuration not stated) | 200% (active)
39 | O=C(O)CCCCOn1ccnc1 | -2.14% (inactive)
40 | CN(Cc1ccc(F)cc1)C(=O)CN1C(=O)c2ccccc2S1(=O)=O | -1.04% (inactive)
41 | Cc1ccc2c(c1)N(CC(=O)NCCCN1CCCCC1)C(=O)c1cccnc1O2 | -0.596% (inactive)
42 | CCCCNc1c(-c2ccc(OC)c(Sc3ccc(OC)cc3)c2)nc2ccc(Cl)cn12 | 19.1% (inactive)
43 | c1ccc(C(=NNc2nc3ccccc3s2)c2ccccn2)cc1 | 223% (active)
44 | O=C(Cn1nnc(-c2ccccc2)n1)N/N=C/c1ccc(-c2ccc(Cl)cc2)o1 | -1.63% (inactive)
45 | COC(=O)CN1C(=O)[C@H]2[C@@H](C3CC3)N3C(=O)CN(Cc4ccc(-c5ccccc5)cc4)C(=O)[C@@]3(Cc3ccccc3)[C@H]2C1=O | -1.17% (inactive)
46 | O=C(c1ccc(-c2ccccc2)cc1)C1CCCN(C(=O)c2cncs2)C1 (configuration not stated) | 373% (active)
47 | COCCCNC(=S)N1CCCC(c2nc3cc(C)c(C)cc3[nH]2)C1 (configuration not stated) | -0.694% (inactive)
48 | COc1cc(/C=C2\Oc3ccc(C#Cc4ccc(O)cc4)cc3C2=O)cc(OC)c1 | -1.52% (inactive)
49 | COc1ccc(C(CNC(=O)c2ccc(S(=O)(=O)Nc3ccccc3F)cc2)N(C)C)cc1 (configuration not stated) | 33.3% (active)
50 | O=C(c1cn(-c2ccccc2)nc1-c1cccnc1)N1CCN(S(=O)(=O)c2ccccc2F)CC1 | -0.533% (inactive)

Row | SMILES | growth rescue
51 | COc1ccc(N(C)S(=O)(=O)c2ccc3c(c2)CC(C)N3C(=O)C2CC2)c(OC)c1 (configuration not stated) | 2.19% (inactive)
52 | COc1cccc(NC(=S)N(Cc2ccc(C)cc2)Cc2ccccn2)c1 | 1.55% (inactive)
53 | O=c1[nH]c2cccnc2n(CCNc2ncc(C(F)(F)F)cc2Cl)c1=O | -1.76% (inactive)
54 | CCCCCCCCn1c2c(c(=N)c3c1CCC3)CCCC2 | -1.32% (inactive)
55 | Cc1ccc(C)c2[nH]c(=O)c(CN(Cc3cccnc3)C(=S)NCc3ccco3)cc12 | 0.529% (inactive)
56 | CCNC(=O)N1CCCC(C(=O)c2ccc(-c3ccccc3)cc2)C1 (configuration not stated) | 173% (active)
57 | Oc1ccc(-c2nnc(Nc3ccccc3)c3ccccc23)cc1 | -0.3% (inactive)
58 | CN(C)C=NC(=O)c1cccn1-c1ncc(C(F)(F)F)cc1Cl | -0.737% (inactive)
59 | Cc1ccc(NN=Nc2nc3c([nH]2)c(=O)n(C)c(=O)n3C)cc1 | -0.566% (inactive)
60 | CC12CCC(C(=O)N(NC(=O)c3ccccc3O)C1=O)C2(C)C (configuration not stated) | 64.6% (active)
61 | CCOC(=O)c1cnc(Nc2nc3ccccc3o2)nc1CSC(=S)N1CCCCC1 | -0.518% (inactive)
62 | COc1ccc(-c2nc3ccccc3c(=O)n2CCc2ccc(O)cc2)cc1 | 31.2% (active)
63 | COc1ccc2c(c1)CCc1c(C(=O)N3CCc4ccccc4C3)noc1-2 | 182% (active)
64 | CSc1ccc(/C=N/NC(=O)c2cccc(Cl)c2)cc1 | 40.3% (active)
65 | Oc1c(C(c2ccccn2)N2CCOCC2)ccc2cccnc12 (configuration not stated) | 457% (active)
66 | Cc1c(Cl)c([N+](=O)[O-])nn1Cc1ccc(C(=O)N/N=C\c2cc(Cl)ccc2O)o1 | 29.8% (active)
67 | COc1ccc(NC(=O)N2CCCC(c3nc(-c4ccc(F)cc4)no3)C2)cc1 (configuration not stated) | 0.883% (inactive)
68 | O=C(CCC(=O)N1CCCC1)Nc1ccc([N+](=O)[O-])cc1 | -0.401% (inactive)
69 | O=C(CSc1nc(C2CC2)nc2ccccc12)Nc1ccc2c(c1)OCCO2 | 0.157% (inactive)
70 | CCOc1cccc(NC(=O)Cn2nc(-c3ccc4c(c3)OCCO4)ccc2=O)c1 | 1.19% (inactive)
71 | Cc1cc(NC(=O)CSc2nc(=O)cc(N)n2-c2ccc(F)cc2)no1 | -0.428% (inactive)
72 | CCOC(=O)c1c(NC(=O)NC(C)(C)C)sc2c1CCN(C)C2 | -1.54% (inactive)
73 | CC(Oc1cccc(NC(=O)c2cccs2)c1)C(=O)c1ccccc1 (configuration not stated) | 3.27% (inactive)
74 | NS(=O)(=O)c1ccc(CNC(=S)NC(=O)c2ccco2)cc1 | 0.284% (inactive)
75 | Cc1ccc(OCC(=O)NNC(=S)NCc2ccccc2)cc1 | -0.289% (inactive)

Row | SMILES | growth rescue
76 | O=C(CCc1nnc2ccc(NCCCN3CCCC3=O)nn12)NCc1ccccc1Cl | -0.483% (inactive)
77 | O=C(Nc1sc2c(c1C(=O)O)CCC2)c1ccccc1F | 0.175% (inactive)
78 | Cc1onc(-c2ccccc2)c1C(=O)NNC(=S)NC(=O)c1ccc(F)cc1 | 45.5% (active)
79 | N#Cc1ccc(C(=O)OCC(=O)NC(=O)NC2CCCCC2)cc1 | 0.27% (inactive)
80 | Cc1ccc(NC(=O)NC(=O)N(C2CCCCC2)S(=O)(=O)c2ccccc2)cc1 | -1.71% (inactive)
81 | Cc1ccc(CNC(=O)CC2Sc3ccccc3NC2=O)cc1 (configuration not stated) | 0.304% (inactive)
82 | CCOC(=O)c1cnc(-n2nc(C)cc2C)nc1NNc1cc(C)nc(-c2ccccc2)n1 | 0.854% (inactive)
83 | CCOC(=O)c1ccccc1NC(=O)COC(=O)CCC(=O)N1CCOCC1 | -0.942% (inactive)
84 | Cc1nc(C(=O)N2CCCC(C(=O)c3ccc(Cl)cc3)C2)cs1 (configuration not stated) | -0.97% (inactive)
85 | Cc1cc(NC(=O)CSCc2nc(-c3cccc(Cl)c3)oc2C)no1 | -0.561% (inactive)
86 | CCCCNc1c(-c2cccc(Sc3ccc(OC)cc3)c2)nc2ccccn12 | 310% (active)
87 | O=C(NN=Cc1ccccc1)c1ccccc1 | 0.391% (inactive)
88 | CCOC(=O)CNC(=O)CSc1ncccc1-c1nc2ccccc2[nH]1 | 0.257% (inactive)
89 | COC(=O)[C@@H]1C[C@@]2(O)[C@H](O)[C@H](O)[C@H](O)C[C@H]2N1Cc1ccc(C(C)(C)C)cc1 | 29% (active)
90 | O=S(=O)(Cc1ccccc1)c1nc2ccccc2n1Cc1ccccn1 | -1.91% (inactive)
91 | CSCCC(NC(=O)COc1ccccc1)C(=O)OCCOc1ccc(Br)cc1 (configuration not stated) | -0.924% (inactive)
92 | COc1cc(C)ccc1OCC(=O)OCC(=O)c1ccc[nH]1 | 62.4% (active)
93 | CCCCNC(=O)N(O)C1N(/N=C/c2ccc(N(C)C)cc2)C(=S)SC1(C)C (configuration not stated) | -1.02% (inactive)
94 | O=C(N/N=C/c1sc(N2CCCCC2)nc1-c1cccs1)c1cccnc1 | 140% (active)
95 | O=S(=O)(c1cccc(Cn2nnc(-c3ccc(F)cc3)n2)c1)N1CCOCC1 | 1.33% (inactive)
96 | CC(C)Cn1c(SCC(=O)Nc2ccc(Cl)cc2F)nc(O)cc1=O | 1.12% (inactive)
97 | CC(=NCc1ccc2c(c1)OCO2)c1c(O)[nH]c(=O)[nH]c1=O | -0.437% (inactive)

— PubChem BioAssay AID504582 (Broad Institute, 2011)
